Results: PubChem BioAssay (EPA / NIEHS)
Inconclusive results are not listed. Activity calls are given as the source filed them. Rule for the calls, unless noted: active = hit-call score of the fitted dose curve at least 0.9, where 1 is the maximum; inactive = score below 0.9.

Experiments:
[1] = ATG_TAL_CIS: Attagene CIS-FACTORIAL HepG2 Assay for human TAL Basal Promoter (AID 2282966); conditions: HepG2 Attagene cis-factorial TAL promoter reporter; actives raise or lower the signal;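 note: background control endpoint measuring basal TAL promoter reporter mRNA not a specific factor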
Summary of the method: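 In this cell-based multiplex, HepG2 liver cells bearing cis-promoter reporter constructs are dosed for 24 hours. Total RNA is reverse-transcribed and amplified, labelled fragments are sized by capillary electrophoresis, and signal changes are fitted bidirectionally versus DMSO.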

[2] = ATG_TGFb_CIS: Attagene CIS-FACTORIAL HepG2 Assay for human Transforming Growth Factor (TGF) (AID 2282967); conditions: HepG2 Attagene CIS TGFb reporter, mRNA transcription; actives raise or lower the signal
Summary of the method: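 Endogenous TGFB1-linked transcription factor activity read as reporter mRNA via RT-PCR and capillary electrophoresis, 24 h after dosing transiently transfected HepG2 cells. Gain or loss of signal fitted relative to DMSO.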

[3] = ATG_VDRE_CIS: Attagene CIS-FACTORIAL HepG2 Assay for human Vitamin D Receptor Element (VDRE) (AID 2282968); conditions: HepG2 VDRE cis-reporter transcription, actives raise or lower the signal
Summary of the method: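 In transiently transfected HepG2 liver cells, gain or loss of reporter mRNA after 24 h exposure is scored relative to DMSO, using fluorescence detection by capillary electrophoresis of RT-PCR products.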

[4] = target: X-box-binding protein 1 (Homo sapiens) (UniProt P17861); assay: ATG_Xbp1_CIS: Attagene CIS-FACTORIAL HepG2 Assay for human X-box Binding Protein 1 (XBP1) (AID 2282972); conditions: HepG2 XBP1 cis-element reporter, Attagene multiplex; actives raise or lower the signal
Summary of the method: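 HepG2, transient MRTU transfection (cis-promoter driven), 24 h compound exposure. Total RNA → oligo(dT) RT → PCR → 6-FAM labeling → HpaI cut → CE. Bidirectional fit vs DMSO.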

[5] = ATG_GAL4_TRANS: Attagene TRANS-FACTORIAL HepG2 Assay for GAL4 (Internal Marker) (AID 2282976; active = hit-call score of the fitted dose curve at least 0.9, where 1 is the maximum); conditions: HepG2 Attagene TRANS GAL4 internal marker reporter
Summary of the method: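 RT-PCR/capillary electrophoresis readout of reporter mRNA. HepG2, transient MRTU transfection (GAL4-UAS reporters), 24 h compound exposure. Background-control endpoint, positive direction vs DMSO baseline.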

[6] = target: Glucocorticoid receptor (Homo sapiens) (UniProt P04150); assay: ATG_GR_TRANS: Attagene TRANS-FACTORIAL HepG2 Assay for human Glucocorticoid Receptor (GR) (AID 2282978; active = hit-call score of the fitted dose curve at least 0.9, where 1 is the maximum;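 note: activators score as hits since higher reporter transcript over DMSO is fitted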); conditions: HepG2 Attagene TRANS GR reporter, mRNA transcription
Summary of the method: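 In this trans-factorial format, exogenous NR-GAL4 chimeric proteins in transfected HepG2 cells regulate GAL4-UAS reporter transcription. After 24 h treatment, reporter mRNA induction relative to DMSO is read by RT-PCR and capillary electrophoresis.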

[7] = target: Bile acid receptor (Homo sapiens) (UniProt Q96RI1); assay: ATG_FXR_TRANS: Attagene TRANS-FACTORIAL HepG2 Assay for Farnesoid X Receptor (FXR) (AID 2282979; active = hit-call score of the fitted dose curve at least 0.9, where 1 is the maximum;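 note: hits raise reporter mRNA above DMSO so AC50 marks FXR activation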); conditions: HepG2 Attagene TRANS FXR-GAL4 reporter transcription
Summary of the method: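 Read-out: fluorescent reporter transcripts quantified by capillary electrophoresis after RT-PCR of total RNA. Source cells were HepG2 transiently carrying chimeric NR-GAL4 plus GAL4-UAS reporter units, dosed 24 h. Activity fitted upward relative to DMSO baseline.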

[8] = ATG_M_06_TRANS: Attagene TRANS-FACTORIAL HepG2 Assay for M06 Transcription Factor (Internal Marker) (AID 2282983; active = hit-call score of the fitted dose curve at least 0.9, where 1 is the maximum); conditions: HepG2 Attagene TRANS M06 internal marker reporter
Summary of the method: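 After a 24 h chemical treatment of transfected HepG2, RNA underwent DNase I treatment, reverse transcription and reporter-specific PCR; labelled, HpaI-digested products were sized by capillary electrophoresis. Signal increase relative to DMSO defined activity.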

[9] = target: Transcriptional activator Myb (Homo sapiens) (UniProt P10242); assay: ATG_Myb_CIS: Attagene CIS-FACTORIAL HepG2 Assay for human Myeloblastosis (Myb) Proto-Oncogene Transcription Factor (AID 2282986); conditions: HepG2 Attagene CIS-FACTORIAL Myb reporter transcription; actives raise or lower the signal
Summary of the method: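 Steps: transfect HepG2 with cis-regulated reporter units; dose with chemical for 24 h; isolate RNA, reverse-transcribe, PCR-amplify and FAM-label reporter sequences; digest with HpaI; resolve by capillary electrophoresis. Activity fitted in both directions relative to DMSO.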

[10] = target: Nuclear respiratory factor 1 (Homo sapiens) (UniProt Q16656); assay: ATG_NRF1_CIS: Attagene CIS-FACTORIAL HepG2 Assay for human Nuclear Respiratory Factor 1 (NRF1) Orphan Gene (AID 2282987); conditions: HepG2 NRF1 cis-element reporter, Attagene multiplex; actives raise or lower the signal
Summary of the method: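 Fluorescence intensity of labelled reporter cDNA fragments, resolved by capillary electrophoresis, served as readout for NRF1 cis-element activity. Transiently transfected HepG2 cells were dosed for 24 hours; activity in either direction was fitted against DMSO negative control.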

[11] = target: Estrogen receptor (Homo sapiens) (UniProt P03372); assay: ATG_ERa_TRANS: Attagene TRANS-FACTORIAL HepG2 Assay for human Estrogen Receptor alpha (ERa) (AID 2282970; active = hit-call score of the fitted dose curve at least 0.9, where 1 is the maximum); conditions: HepG2 Attagene TRANS ERa GAL4 reporter, mRNA
Summary of the method: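 After 24 h of compound treatment, RNA from HepG2 cells bearing transfected GAL4-UAS reporter constructs is converted to cDNA, amplified and fluorescently labelled. Capillary electrophoresis resolves the ERa-linked reporter; DMSO serves as negative control.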

[12] = ATG_M_19_TRANS: Attagene TRANS-FACTORIAL HepG2 Assay for M19 Transcription Factor (Internal Marker) (AID 2282974; active = hit-call score of the fitted dose curve at least 0.9, where 1 is the maximum); conditions: HepG2 Attagene TRANS-FACTORIAL M19 internal marker reporter
Summary of the method: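 Cells: human HepG2, transiently transfected with multiplexed reporter transcription units. Exposure: 24 h. Detection: RT-PCR of reporter mRNA with capillary electrophoresis. Analysis: gain-of-signal vs DMSO.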

[13] = target: Oxysterols receptor LXR-alpha (Homo sapiens) (UniProt Q13133); assay: ATG_LXRa_TRANS: Attagene TRANS-FACTORIAL HepG2 Assay for human Liver X Receptor alpha (LXRa) (AID 2282980; active = hit-call score of the fitted dose curve at least 0.9, where 1 is the maximum); conditions: HepG2 Attagene TRANS reporter, LXRa transactivation
Summary of the method: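 Read-out: reporter transcript levels by RT-PCR plus capillary electrophoresis, fluorescence intensity. Transiently transfected HepG2, exogenous NR-GAL4 chimera, GAL4-UAS reporters; 24 h compound exposure. Activity = increase over DMSO negative control.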

[14] = target: Oxysterols receptor LXR-beta (Homo sapiens) (UniProt P55055); assay: ATG_LXRb_TRANS: Attagene TRANS-FACTORIAL HepG2 Assay for human Liver X Receptor beta (LXRb) (AID 2282981; active = hit-call score of the fitted dose curve at least 0.9, where 1 is the maximum); conditions: HepG2 Attagene TRANS GAL4-LXRb reporter, mRNA
Summary of the method: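 Cells: HepG2, transiently transfected with GAL4-UAS reporter units plus LXRb-Gal4 fusion. Treatment: 24 h. Detection: reporter mRNA by RT-PCR, 6-FAM labelling, HpaI digestion, capillary electrophoresis.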

[15] = target: Hepatocyte nuclear factor 4-alpha (Homo sapiens) (UniProt P41235); assay: ATG_HNF4a_TRANS: Attagene TRANS-FACTORIAL HepG2 Assay for human Hepatocyte Nuclear Factor 4 alpha (HNF4a) (AID 2282982; active = hit-call score of the fitted dose curve at least 0.9, where 1 is the maximum); conditions: HepG2 HNF4a transactivation reporter, mRNA readout
Summary of the method: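 Transfected HepG2 reporter cells are dosed for 24 h; reporter RNA is reverse-transcribed, amplified, fluorescently labelled and HpaI-digested before CE sizing. Positive-direction fit against DMSO.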

[16] = target: Nuclear receptor subfamily 4 group A member 2 (Homo sapiens) (UniProt P43354); assay: ATG_NURR1_TRANS: Attagene TRANS-FACTORIAL HepG2 Assay for human Nuclear Receptor Related Protein 1 (NURR1) (AID 2282985; active = hit-call score of the fitted dose curve at least 0.9, where 1 is the maximum); conditions: HepG2 Attagene TRANS reporter, mRNA readout
Summary of the method: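 Cells: HepG2, transiently transfected. Exposure: 24 h. Detection: fluorescence of labelled RT-PCR products separated by capillary electrophoresis; upward fit versus DMSO.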

Nuclear receptor subfamily 4 group A member 2 (Homo sapiens), sequence (P43354 whole entry, looked up): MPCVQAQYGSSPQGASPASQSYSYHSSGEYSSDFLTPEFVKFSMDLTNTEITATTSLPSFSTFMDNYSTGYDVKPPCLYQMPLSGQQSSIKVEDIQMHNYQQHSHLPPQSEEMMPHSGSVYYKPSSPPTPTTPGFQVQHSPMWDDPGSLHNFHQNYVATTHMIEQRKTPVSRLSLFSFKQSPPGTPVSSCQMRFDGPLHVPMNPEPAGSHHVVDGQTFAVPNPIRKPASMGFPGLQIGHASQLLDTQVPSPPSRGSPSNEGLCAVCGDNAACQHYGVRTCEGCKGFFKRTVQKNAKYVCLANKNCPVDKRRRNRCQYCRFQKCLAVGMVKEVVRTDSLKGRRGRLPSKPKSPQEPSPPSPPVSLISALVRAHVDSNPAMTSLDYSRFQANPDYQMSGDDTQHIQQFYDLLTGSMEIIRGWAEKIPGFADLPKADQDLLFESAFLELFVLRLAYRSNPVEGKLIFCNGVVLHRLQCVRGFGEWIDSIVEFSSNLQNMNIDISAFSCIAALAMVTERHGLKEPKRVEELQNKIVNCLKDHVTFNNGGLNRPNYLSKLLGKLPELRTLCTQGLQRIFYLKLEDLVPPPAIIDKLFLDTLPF
Nuclear respiratory factor 1 (Homo sapiens), sequence (Q16656 whole entry, looked up, the tested form may be a part): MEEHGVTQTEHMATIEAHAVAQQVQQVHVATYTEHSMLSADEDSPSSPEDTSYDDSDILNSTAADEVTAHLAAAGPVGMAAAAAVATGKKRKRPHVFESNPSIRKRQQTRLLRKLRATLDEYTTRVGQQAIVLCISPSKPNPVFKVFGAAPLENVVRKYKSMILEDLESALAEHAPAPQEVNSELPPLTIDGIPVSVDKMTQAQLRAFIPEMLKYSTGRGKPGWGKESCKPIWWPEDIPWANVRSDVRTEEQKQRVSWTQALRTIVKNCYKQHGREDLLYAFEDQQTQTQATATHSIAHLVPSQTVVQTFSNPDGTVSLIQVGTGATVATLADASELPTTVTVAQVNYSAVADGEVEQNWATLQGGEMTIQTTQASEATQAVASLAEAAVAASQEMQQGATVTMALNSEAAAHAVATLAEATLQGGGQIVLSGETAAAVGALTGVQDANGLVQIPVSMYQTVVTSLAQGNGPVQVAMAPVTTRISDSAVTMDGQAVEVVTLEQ
X-box-binding protein 1 (Homo sapiens), sequence (P17861 whole entry, looked up): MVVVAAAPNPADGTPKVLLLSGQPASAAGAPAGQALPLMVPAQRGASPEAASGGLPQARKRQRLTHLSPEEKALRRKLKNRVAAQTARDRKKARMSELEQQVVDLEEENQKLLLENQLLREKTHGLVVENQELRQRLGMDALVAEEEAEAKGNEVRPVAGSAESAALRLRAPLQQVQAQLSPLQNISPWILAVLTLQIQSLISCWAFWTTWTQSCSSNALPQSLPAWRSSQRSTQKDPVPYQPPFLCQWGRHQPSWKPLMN
Transcriptional activator Myb (Homo sapiens), sequence (P10242 whole entry, looked up): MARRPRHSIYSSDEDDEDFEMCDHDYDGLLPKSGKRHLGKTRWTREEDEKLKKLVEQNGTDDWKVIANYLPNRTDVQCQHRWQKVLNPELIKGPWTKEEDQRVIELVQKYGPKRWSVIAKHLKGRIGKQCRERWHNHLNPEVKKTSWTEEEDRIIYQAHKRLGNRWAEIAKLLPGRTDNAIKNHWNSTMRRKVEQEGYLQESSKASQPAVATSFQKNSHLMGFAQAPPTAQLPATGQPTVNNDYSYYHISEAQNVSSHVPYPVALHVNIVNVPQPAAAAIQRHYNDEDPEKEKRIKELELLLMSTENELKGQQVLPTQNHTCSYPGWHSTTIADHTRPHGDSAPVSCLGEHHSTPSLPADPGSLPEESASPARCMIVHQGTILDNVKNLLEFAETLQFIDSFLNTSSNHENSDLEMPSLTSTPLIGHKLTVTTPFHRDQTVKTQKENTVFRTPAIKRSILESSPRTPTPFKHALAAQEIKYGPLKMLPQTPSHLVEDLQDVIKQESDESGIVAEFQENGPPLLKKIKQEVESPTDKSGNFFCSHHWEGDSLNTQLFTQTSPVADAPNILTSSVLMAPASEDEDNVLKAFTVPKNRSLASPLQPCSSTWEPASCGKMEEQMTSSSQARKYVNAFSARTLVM
Hepatocyte nuclear factor 4-alpha (Homo sapiens), sequence (P41235 whole entry, looked up): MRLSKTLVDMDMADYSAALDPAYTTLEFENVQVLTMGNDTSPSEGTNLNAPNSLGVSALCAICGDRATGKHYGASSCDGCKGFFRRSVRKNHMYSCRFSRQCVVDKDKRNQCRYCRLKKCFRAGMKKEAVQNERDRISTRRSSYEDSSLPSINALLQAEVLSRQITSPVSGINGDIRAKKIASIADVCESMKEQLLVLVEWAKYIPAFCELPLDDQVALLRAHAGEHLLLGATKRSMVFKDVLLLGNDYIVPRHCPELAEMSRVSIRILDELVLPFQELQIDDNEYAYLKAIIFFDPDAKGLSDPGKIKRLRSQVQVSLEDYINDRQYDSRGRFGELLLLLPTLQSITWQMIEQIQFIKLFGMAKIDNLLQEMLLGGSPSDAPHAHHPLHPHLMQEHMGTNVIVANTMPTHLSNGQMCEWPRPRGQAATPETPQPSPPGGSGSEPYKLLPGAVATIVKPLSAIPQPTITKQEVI
Oxysterols receptor LXR-beta (Homo sapiens), sequence (P55055 whole entry, looked up, the tested form may be a part): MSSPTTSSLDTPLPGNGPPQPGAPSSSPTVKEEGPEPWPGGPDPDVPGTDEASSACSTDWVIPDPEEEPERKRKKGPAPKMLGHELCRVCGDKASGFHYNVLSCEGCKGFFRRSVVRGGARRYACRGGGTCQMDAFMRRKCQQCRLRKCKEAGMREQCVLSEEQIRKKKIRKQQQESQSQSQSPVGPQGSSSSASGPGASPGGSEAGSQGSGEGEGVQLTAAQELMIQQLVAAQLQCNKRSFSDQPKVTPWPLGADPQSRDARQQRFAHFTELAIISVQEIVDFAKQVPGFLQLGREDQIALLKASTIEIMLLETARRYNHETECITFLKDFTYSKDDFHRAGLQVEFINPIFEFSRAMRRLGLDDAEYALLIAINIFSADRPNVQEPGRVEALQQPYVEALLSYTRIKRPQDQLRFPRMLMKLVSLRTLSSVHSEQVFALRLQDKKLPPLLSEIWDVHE
Glucocorticoid receptor (Homo sapiens), sequence (P04150 whole entry, looked up, the tested form may be a part): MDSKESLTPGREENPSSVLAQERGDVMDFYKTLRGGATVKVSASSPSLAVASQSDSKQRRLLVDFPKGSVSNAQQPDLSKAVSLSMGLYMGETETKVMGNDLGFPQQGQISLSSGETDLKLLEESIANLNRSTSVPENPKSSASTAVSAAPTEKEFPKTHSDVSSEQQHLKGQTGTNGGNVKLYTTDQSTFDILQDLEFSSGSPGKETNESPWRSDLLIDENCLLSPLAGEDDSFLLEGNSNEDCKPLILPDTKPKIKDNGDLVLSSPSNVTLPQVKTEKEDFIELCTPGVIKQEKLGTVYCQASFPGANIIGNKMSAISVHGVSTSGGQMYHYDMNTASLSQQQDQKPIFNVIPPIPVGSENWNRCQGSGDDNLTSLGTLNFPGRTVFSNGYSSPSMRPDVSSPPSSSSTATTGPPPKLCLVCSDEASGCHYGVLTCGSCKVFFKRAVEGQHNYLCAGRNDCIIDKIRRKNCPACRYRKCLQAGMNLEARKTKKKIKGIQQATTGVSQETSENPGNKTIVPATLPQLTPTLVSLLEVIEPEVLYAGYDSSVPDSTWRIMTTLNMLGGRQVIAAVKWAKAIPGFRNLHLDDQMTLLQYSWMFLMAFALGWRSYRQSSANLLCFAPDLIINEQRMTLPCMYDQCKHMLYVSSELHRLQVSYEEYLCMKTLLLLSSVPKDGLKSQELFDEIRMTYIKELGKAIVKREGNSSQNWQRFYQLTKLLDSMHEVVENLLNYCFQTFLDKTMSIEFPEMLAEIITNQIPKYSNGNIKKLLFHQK
Bile acid receptor (Homo sapiens), sequence (Q96RI1 whole entry, looked up, the tested form may be a part): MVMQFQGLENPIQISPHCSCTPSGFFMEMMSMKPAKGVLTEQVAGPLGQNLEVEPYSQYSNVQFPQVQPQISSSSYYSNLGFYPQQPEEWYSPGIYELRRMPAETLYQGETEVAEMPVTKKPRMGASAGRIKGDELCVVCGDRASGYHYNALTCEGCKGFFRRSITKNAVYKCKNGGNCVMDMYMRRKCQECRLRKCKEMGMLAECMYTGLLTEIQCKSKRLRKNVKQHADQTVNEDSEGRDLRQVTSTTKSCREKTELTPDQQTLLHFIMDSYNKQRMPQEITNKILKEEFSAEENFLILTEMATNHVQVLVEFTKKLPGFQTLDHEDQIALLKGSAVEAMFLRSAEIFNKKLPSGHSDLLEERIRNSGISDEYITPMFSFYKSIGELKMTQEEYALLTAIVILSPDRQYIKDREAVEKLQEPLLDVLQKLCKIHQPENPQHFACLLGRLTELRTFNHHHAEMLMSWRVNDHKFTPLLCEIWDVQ
Oxysterols receptor LXR-alpha (Homo sapiens), sequence (Q13133 whole entry, looked up, the tested form may be a part): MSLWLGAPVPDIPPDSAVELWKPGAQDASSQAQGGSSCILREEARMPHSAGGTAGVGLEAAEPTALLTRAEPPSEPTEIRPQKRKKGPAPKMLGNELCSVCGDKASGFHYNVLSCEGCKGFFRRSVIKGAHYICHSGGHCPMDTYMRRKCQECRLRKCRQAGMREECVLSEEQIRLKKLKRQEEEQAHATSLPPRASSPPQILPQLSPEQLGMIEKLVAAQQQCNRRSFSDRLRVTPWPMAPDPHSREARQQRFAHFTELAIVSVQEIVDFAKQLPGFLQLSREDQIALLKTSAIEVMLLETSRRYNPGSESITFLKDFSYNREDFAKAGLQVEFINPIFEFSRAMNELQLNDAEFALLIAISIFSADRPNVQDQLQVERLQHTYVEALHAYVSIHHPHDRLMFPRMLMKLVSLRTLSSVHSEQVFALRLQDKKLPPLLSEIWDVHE

Row | Compound | outcome [1] | outcome [2] | AC50 [3] | outcome [4] | outcome [5] | outcome [6] | outcome [7] | outcome [8] | outcome [9] | outcome [10] | outcome [3] | outcome [11] | outcome [12] | outcome [13] | outcome [14] | outcome [15] | outcome [16] | AC50 [11]
1 | CCCCC(CC)COP(=O)(OCC(CC)CCCC)OCC(CC)CCCC (stereo not drawn) | inactive | inactive | 0.61 µM (active) | inactive | inactive | inactive | inactive | inactive | inactive | inactive |  |  |  |  |  |  |  | 
2 | CS(=O)(=O)c1ccc([C@@H](C[C@H]2CCC(=O)C2)C(=O)Nc2cnccn2)cc1Cl | inactive | inactive |  | inactive |  | inactive |  | inactive | inactive | inactive | inactive | inactive | inactive | inactive | inactive | inactive | inactive | 
3 | CC(=O)CC(c1ccccc1)c1c(O)c2ccccc2oc1=O (stereo not drawn) | inactive | inactive |  | inactive | inactive |  |  | inactive | inactive | inactive | inactive |  | inactive | inactive | inactive |  | inactive | 
4 | CC1(C)C(=O)NC(=O)N1CO | inactive | inactive |  | inactive | inactive | inactive |  |  | inactive | inactive | inactive |  | inactive |  |  | inactive | inactive | 123 µM (active)
5 | CC(C)COC(=O)CCCCC(=O)OCC(C)C | inactive | inactive |  | inactive |  |  | inactive |  | inactive | inactive | inactive |  | inactive |  | inactive | inactive |  | 
